PostGolgi ctrl: yeast control strain growth, post-Golgi counter-screen. inhibition, % at 10 µM. efflux-deficient yeast background strain, growth absorbance A615, 16 h. 98,000 compounds, 5% hits
CYP2C19 inh: blocks human cytochrome P450 2C19; P33261; CYP2C19 Supersomes, luciferin-H EGE luminescence, 30 min; inhibition, % at 5 µM; 96,000 compounds, 21% hits;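 active = CYP2C19 inhibition above a set limit at 5 µM in the primary screen, cut at about 50% in these data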
PostGolgi yeast: growth inhibition of a yeast mutant, post-Golgi transport screen | post-Golgi transport phenotypic cell assay | inhibition, % at 10 µM | 98,000 compounds, 0.9% hits | AID 739;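 note: yeast cells grown in 1536-well plates; yeast grown about 18 h at 30C before absorbance read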
CYP2C19 activ: activators of human cytochrome P450 2C19; 96,000 tested, under 10 active; P33261; activation factor at 5 µM; recombinant CYP2C19, luciferin-H EGE luminescence; stronger effect = higher value; 0 = fully inhibited enzyme, 1 = untreated enzyme;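 active = activation factor of at least 2 at 5 µM in the primary screen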
CYP2C9 inhib: blocks human cytochrome P450 2C9. P11712. AID 777. inhibition, % at 5 µM. CYP2C9 Supersomes, luciferin-H conversion, luminescence. 96,000 compounds, 20% hits;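 active = blocking of liver enzyme CYP2C9 beyond about 50% at 5 µM, limit read from the data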
Target sequence (P11712 whole entry, looked up): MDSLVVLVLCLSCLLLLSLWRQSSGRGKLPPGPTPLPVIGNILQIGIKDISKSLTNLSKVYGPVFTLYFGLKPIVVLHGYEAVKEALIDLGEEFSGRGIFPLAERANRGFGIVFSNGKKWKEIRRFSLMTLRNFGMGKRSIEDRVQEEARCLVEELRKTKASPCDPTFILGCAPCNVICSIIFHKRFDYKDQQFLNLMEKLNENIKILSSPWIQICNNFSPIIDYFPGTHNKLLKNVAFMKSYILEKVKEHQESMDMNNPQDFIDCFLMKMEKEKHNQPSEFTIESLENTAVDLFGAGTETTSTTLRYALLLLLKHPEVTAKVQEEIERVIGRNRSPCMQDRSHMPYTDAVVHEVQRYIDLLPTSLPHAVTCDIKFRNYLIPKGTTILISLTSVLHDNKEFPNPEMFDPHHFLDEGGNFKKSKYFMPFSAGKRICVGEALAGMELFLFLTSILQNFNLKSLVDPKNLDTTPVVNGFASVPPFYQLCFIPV
CYP2C9 activ: CYP2C9 (human) activation. P11712. recombinant CYP2C9, luciferin-H conversion, luminescence; stronger effect = higher value; factor 1 = untreated enzyme, 0 = blocked. activation factor at 5 µM. 96,000 compounds, 1.4% hits. AID 1024;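 active = activation factor of 2 or more for CYP2C9 at a 5 µM dose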
A number is an active result. An excerpt weighted towards active compounds, which were near 32% of everything screened. Cut-off read from the data, not from the text of the source, unless noted: active = inhibition above about 30%; inactive = the rest.

For COc1ccc(CCNC(=O)NC23CC4CC(CC(C4)C2)C3)cc1 the results were PostGolgi ctrl inactive, CYP2C19 inh 53, PostGolgi yeast inactive, CYP2C19 activ inactive, CYP2C9 inhib inactive and CYP2C9 activ inactive.
Screening CC1CCc2cc(F)ccc2N1C(=O)CN1C(=O)c2ccccc2C1=O (stereo not drawn) returned PostGolgi ctrl inactive, CYP2C19 inh inactive, PostGolgi yeast inactive, CYP2C19 activ inactive, CYP2C9 inhib inactive and CYP2C9 activ inactive.
N/C(COc1ccc(C(=O)O)cc1)=N\O was read as PostGolgi ctrl inactive, CYP2C19 inh inactive, PostGolgi yeast inactive, CYP2C19 activ inactive, CYP2C9 inhib inactive and CYP2C9 activ inactive.
Screening Cc1ccccc1OCCCC(=O)Nc1ccc2c(c1)OCO2 returned PostGolgi ctrl inactive, CYP2C19 inh 63, PostGolgi yeast inactive, CYP2C19 activ inactive, CYP2C9 inhib inactive and CYP2C9 activ inactive.
For COCC(=O)Nc1ccc(-c2cn3cccnc3n2)cc1 the results were PostGolgi ctrl inactive, CYP2C19 inh inactive, PostGolgi yeast inactive, CYP2C19 activ inactive, CYP2C9 inhib inactive and CYP2C9 activ inactive.
Screening C=CCNc1ncnc2c1cnn2-c1cccc(C)c1 returned PostGolgi ctrl inactive, CYP2C19 inh 66, PostGolgi yeast inactive, CYP2C19 activ inactive, CYP2C9 inhib 73 and CYP2C9 activ inactive.
CS(=O)(=O)Nc1cccc(C(=O)CC2(O)C(=O)Nc3ccc(Br)cc32)c1 (stereo not drawn) was read as PostGolgi ctrl inactive, CYP2C19 inh inactive, PostGolgi yeast inactive, CYP2C19 activ inactive, CYP2C9 inhib inactive and CYP2C9 activ inactive.
For CCOC(=O)c1cc(C(=O)c2cccs2)n2ccc(C(C)=O)cc12 the results were PostGolgi ctrl 82, CYP2C19 inh inactive, PostGolgi yeast inactive, CYP2C19 activ inactive, CYP2C9 inhib inactive and CYP2C9 activ inactive.
Screening Cc1cc(Nc2ccc(Br)c(C)c2)n2nc(C)nc2n1 returned PostGolgi ctrl inactive, CYP2C19 inh inactive, PostGolgi yeast inactive, CYP2C19 activ inactive, CYP2C9 inhib inactive and CYP2C9 activ inactive.
Screening CCOC(=O)CSCC(NC(=O)OC(C)(C)C)C(=O)OCC (stereo not drawn) returned PostGolgi ctrl inactive, CYP2C19 inh inactive, PostGolgi yeast inactive, CYP2C19 activ inactive, CYP2C9 inhib inactive and CYP2C9 activ inactive.
`COc1cc(C(=O)Sc2ccc(Cl)cc2)cc(OC)c1OC` gave PostGolgi ctrl inactive, CYP2C19 inh inactive, PostGolgi yeast inactive, CYP2C19 activ inactive, CYP2C9 inhib inactive and CYP2C9 activ inactive.
CCN(CC)CCNC(=O)C1c2cc(OC)c(OC)cc2C(=O)N2CCc3ccccc3C12 (stereo not drawn) was read as PostGolgi ctrl inactive, CYP2C19 inh inactive, PostGolgi yeast inactive, CYP2C19 activ inactive, CYP2C9 inhib 76 and CYP2C9 activ inactive.
`O=C(NCCN1CCOCC1)c1cccs1` gave PostGolgi ctrl inactive, CYP2C19 inh inactive, PostGolgi yeast inactive, CYP2C19 activ inactive, CYP2C9 inhib inactive and CYP2C9 activ inactive.
`CCn1cc(Br)c(C(=O)Nc2cccc(Cl)c2)n1` gave PostGolgi ctrl inactive, CYP2C19 inh 94, PostGolgi yeast inactive, CYP2C19 activ inactive, CYP2C9 inhib 66 and CYP2C9 activ inactive.
For CCOC(=O)C1=C(C)NC(SCC(=O)Nc2nc(C)cs2)=C(C#N)C1c1cccs1 (stereo not drawn) the results were PostGolgi ctrl inactive, CYP2C19 inh 85, PostGolgi yeast inactive, CYP2C19 activ inactive, CYP2C9 inhib 96 and CYP2C9 activ inactive.
For O=C(c1ccc2c(c1)OCCO2)C1CCN(C(=O)c2ccc(F)c(F)c2)CC1 the results were PostGolgi ctrl inactive, CYP2C19 inh 75.3, PostGolgi yeast inactive, CYP2C19 activ inactive, CYP2C9 inhib inactive and CYP2C9 activ inactive.
Cc1cc(C(=O)CSc2nn3c(=O)c(C(C)(C)C)nnc3s2)c(C)n1-c1ccc(F)cc1 was read as PostGolgi ctrl inactive, CYP2C19 inh inactive, PostGolgi yeast inactive, CYP2C19 activ inactive, CYP2C9 inhib 58 and CYP2C9 activ inactive.
Screening N#CC1=C(SCC(=O)NC2CCCCC2)NC(=O)CC1c1ccco1 (stereo not drawn) returned PostGolgi ctrl inactive, CYP2C19 inh 72.1, PostGolgi yeast inactive, CYP2C19 activ inactive, CYP2C9 inhib 58.7 and CYP2C9 activ inactive.
Screening Cc1ccc(-c2cc(C(=O)Nc3cccnc3)c3ccccc3n2)o1 returned PostGolgi ctrl inactive, CYP2C19 inh inactive, PostGolgi yeast inactive, CYP2C19 activ inactive, CYP2C9 inhib inactive and CYP2C9 activ inactive.
Screening Cc1cccc(NC(=S)NNC(=O)CC(C)O)c1C (stereo not drawn) returned PostGolgi ctrl 48, CYP2C19 inh inactive, PostGolgi yeast inactive, CYP2C19 activ inactive, CYP2C9 inhib 61 and CYP2C9 activ inactive.
`COc1ccc(OC)c(NC(=O)CSc2nnnn2-c2ccc3c(c2)OCO3)c1` gave PostGolgi ctrl inactive, CYP2C19 inh inactive, PostGolgi yeast inactive, CYP2C19 activ inactive, CYP2C9 inhib inactive and CYP2C9 activ inactive.
For CCOc1ccc(CCNC(=O)CN2CCN(Cc3ccccc3C)C2=O)cc1OCC the results were PostGolgi ctrl inactive, CYP2C19 inh inactive, PostGolgi yeast inactive, CYP2C19 activ inactive, CYP2C9 inhib inactive and CYP2C9 activ inactive.
Screening Cc1cc(C)nc(/N=C(\N)C2=C(O)CC(C)(C)CC2=O)n1 returned PostGolgi ctrl inactive, CYP2C19 inh inactive, PostGolgi yeast inactive, CYP2C19 activ inactive, CYP2C9 inhib inactive and CYP2C9 activ inactive.
COC(=O)Nc1cccn(Cc2c(Cl)cccc2Cl)c1=O was read as PostGolgi ctrl inactive, CYP2C19 inh 87, PostGolgi yeast inactive, CYP2C19 activ inactive, CYP2C9 inhib inactive and CYP2C9 activ 2.5.
Screening CCSc1nnc(NC(=O)C2(C)Cc3ccccc3C(=O)O2)s1 (stereo not drawn) returned PostGolgi ctrl inactive, CYP2C19 inh inactive, PostGolgi yeast inactive, CYP2C19 activ inactive, CYP2C9 inhib 73.5 and CYP2C9 activ inactive.
`CCSc1nnc(NC(=O)CSc2nc(C)cc(C)n2)s1` gave PostGolgi ctrl inactive, CYP2C19 inh 61, PostGolgi yeast inactive, CYP2C19 activ inactive, CYP2C9 inhib inactive and CYP2C9 activ inactive.
Screening Cc1ccc(SCCC(=O)NCCSCc2ccccc2C)cc1 returned PostGolgi ctrl 54.2, CYP2C19 inh inactive, PostGolgi yeast inactive, CYP2C19 activ inactive, CYP2C9 inhib 80.9 and CYP2C9 activ inactive.
Screening CCN(CC)C(=O)CSc1nc2ccccc2c(=O)n1-c1ccccc1OC returned PostGolgi ctrl inactive, CYP2C19 inh inactive, PostGolgi yeast inactive, CYP2C19 activ inactive, CYP2C9 inhib 53 and CYP2C9 activ inactive.
For CCOC(=O)CC(=O)Nc1ccc(Br)cc1C(=O)O the results were PostGolgi ctrl inactive, CYP2C19 inh inactive, PostGolgi yeast inactive, CYP2C19 activ inactive, CYP2C9 inhib inactive and CYP2C9 activ inactive.
For COc1ccc(-c2oc3ncnc(N)c3c2-c2ccccc2)cc1 the results were PostGolgi ctrl inactive, CYP2C19 inh inactive, PostGolgi yeast inactive, CYP2C19 activ inactive, CYP2C9 inhib inactive and CYP2C9 activ inactive.
O=C(NCc1ccc2c(c1)OCO2)C1CC(=O)N(CCc2ccccc2)C1 (stereo not drawn) was read as PostGolgi ctrl inactive, CYP2C19 inh inactive, PostGolgi yeast inactive, CYP2C19 activ inactive, CYP2C9 inhib 77 and CYP2C9 activ inactive.
COC(=O)c1ccc(NC(=O)C23CCC(C)(C(=O)O2)C3(C)C)cc1 (stereo not drawn) was read as PostGolgi ctrl inactive, CYP2C19 inh inactive, PostGolgi yeast inactive, CYP2C19 activ inactive, CYP2C9 inhib inactive and CYP2C9 activ inactive.

Bioassay records deposited in PubChem by several laboratories.
